Laboratory results taken from the supplement of paper PMC6555819.

Legend:
Test in all cases: PBM binding z-score (relative to random genomic background probes); higher = stronger binding; sequences stand for … in GC…GCGATTGACAGCGTAGAATGAAGG
[1] = tested on: FXR:RXRa (NR concentration 270 nM, RXRa partner concentration 90 nM)
Method in brief: (§1)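 Custom Agilent 4×180K protein-binding microarrays carried double-stranded probes. Their 34-nt variable regions held direct-repeat seeds, single-nucleotide variants, half-site ablations and random human genomic background sequences. Arrays were incubated 1 h with ligand-free nuclear receptor dimers in PBS pH 7.4, 2% milk, 0.02% Triton X-100, 1 mM DTT, 0.2 mg/mL BSA and 0.4 mg/ml salmon testes DNA. Antibodies against each partner (one per run) detected binding, and scanned fluorescence was regression-normalized. Binding z-scores use random background probes as reference.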

[2] = tested on: LXRa:RXRa (NR concentration 270 nM, RXRa partner concentration 90 nM)
Method in brief: as §1

[3] = tested on: LXRa homodimer (NR concentration 270 nM)
Method in brief: as §1

[4] = tested on: LXRb homodimer (NR concentration 270 nM)
Method in brief: as §1

[5] = tested on: PPARa:RXRa (NR concentration 270 nM, RXRa partner concentration 90 nM)
Method in brief: as §1

[6] = tested on: PPARg:RXRa (NR concentration 180 nM, RXRa partner concentration 90 nM)
Method in brief: as §1

[7] = tested on: PPARg:RXRa 270nM:90nM, anti-RXR (NR concentration 270 nM, RXRa partner concentration 90 nM)
Method in brief: as §1

[8] = tested on: PPARg:RXRa 30nM:10nM, anti-RXR (NR concentration 30 nM, RXRa partner concentration 10 nM)
Method in brief: as §1

[9] = tested on: PPARg:RXRa 90nM:30nM, anti-RXR (NR concentration 90 nM, RXRa partner concentration 30 nM)
Method in brief: as §1

[10] = tested on: PPARg:RXRa DBDmut IVT, anti-RXR (DBD mutation: RXRa K156A/R161A, NR concentration 270 nM, RXRa partner concentration 90 nM)
Method in brief: as §1

[11] = tested on: PPARg:RXRa IVT, anti-PPARg (NR concentration 270 nM, RXRa partner concentration 90 nM)
Method in brief: as §1

[12] = tested on: PPARg DBDmut:RXRa IVT, anti-PPARg (DBD mutation: PPARg1 K132A/R137A, NR concentration 270 nM, RXRa partner concentration 90 nM)
Method in brief: as §1

[13] = tested on: PPARg DBDmut IVT, anti-PPARg (DBD mutation: PPARg1 K132A/R137A, NR concentration 270 nM)
Method in brief: as §1

[14] = tested on: PPARg homodimer (NR concentration 180 nM)
Method in brief: as §1

[15] = tested on: PXR:RXRa (NR concentration 270 nM, RXRa partner concentration 90 nM)
Method in brief: as §1

[16] = tested on: PXR homodimer (NR concentration 270 nM)
Method in brief: as §1

[17] = tested on: RARa:RXR (NR concentration 270 nM, RXRa partner concentration 90 nM)
Method in brief: as §1

[18] = tested on: RARa homodimer (NR concentration 270 nM)
Method in brief: as §1

[19] = tested on: RARb:RXRa (NR concentration 270 nM, RXRa partner concentration 90 nM)
Method in brief: as §1

Sequence	PBM binding z-score [1]	PBM binding z-score [2]	PBM binding z-score [3]	PBM binding z-score [4]	PBM binding z-score [5]	PBM binding z-score [6]	PBM binding z-score [7]	PBM binding z-score [8]	PBM binding z-score [9]	PBM binding z-score [10]	PBM binding z-score [11]	PBM binding z-score [12]	PBM binding z-score [13]	PBM binding z-score [14]	PBM binding z-score [15]	PBM binding z-score [16]	PBM binding z-score [17]	PBM binding z-score [18]	PBM binding z-score [19]
CTCGAAAGGGCGTGCTCAGGTGAGTATACCAAAC	0.538	0.109	-0.329	-0.824	0.533	-0.312	0.0309	-0.439	-0.22	-0.316	0.335	-0.537	-0.0248	-0.194	-0.0546	0.0968	0.278	-0.187	1.37
ACTAGTTGGTCAGCTGGGGTCACACACAATTCGG	3.81	3.01	0.525	0.369	4.47	2.37	3.06	0.707	2.36	1.23	2.46	0.596	-0.0449	2.5	5.82	1.23	6.17	0.784	3.33
AGAATGGGGTTATTAAGATCAGGGAATTGCGGTC	3.03	2.77	0.597	2.14	4.48	3.31	3.5	1.26	2.65	3.63	3.26	1.44	1.55	2.23	2.44	1.82	2.78	1.71	1.77
CCTAGTTGGTCAAGGTCCCACACGCTATAGGTAC	0.27	0.395	0.55	-0.02	0.398	0.782	0.497	-0.0168	0.409	1.11	1.17	-0.0918	0.474	1.59	0.0607	0.41	0.436	0.884	1.29
CCTAGTTGGTCAAGGTCACGCACGCTATAGGTAC	4.95	4.55	2.22	0.524	4.31	3.69	4.15	1.96	3	2.54	3.78	0.403	0.558	3.73	4.64	2.27	4.99	2.21	4.31
AGAATGAGGTTACCAAAGATCAGTGAAACGCTTG	1.73	6.11	0.0874	-0.00616	3.4	2.6	2.57	1.19	2.06	4.06	3.2	1.32	0.399	0.652	1.56	0.0456	1.9	0.395	2.06
CGTCCAAGGTAAATGCTAGGTCAGTGAAAGCATT	0.57	1.38	0.935	-0.419	0.673	-0.228	-0.117	-0.486	-0.493	0.714	0.881	-1.05	-0.95	0.424	0.128	-0.305	0.803	-0.343	1.61
CCTTACGGGTCACTCAAGGTTATAGCATCGGAGT	5.96	7.83	3.32	-0.133	4.73	3.97	4.48	1.55	3.36	2.86	3.83	1.98	1.29	3.87	6.13	1.3	4.95	0.631	4.07
ATCGAAAGGTCGACGAGGTGAGAATACACCGTTT	5.1	3.9	0.0731	0.224	4.87	3.21	3.7	1.25	2.26	0.716	2.39	0.449	1.17	2.15	3.29	0.612	4.11	0.753	4.1
CCTACTGGGCCAAGGTCATTGACCAGTCAAAGCA	3.77	4.03	1.67	-0.702	4.03	4.3	4.66	2.17	4.38	3.82	4.84	-0.707	-1.06	1.94	3.71	1.37	3.95	-0.225	3.45
CCTACTGGGCCGAGGTCATTGATCAGTCAAAGCA	4.08	3.71	1.15	-0.228	3.96	3.02	3.38	0.749	2.52	1.55	2.71	-0.758	-1.27	2.05	4.62	2.49	4.33	-0.11	3.19
CCTACTGGGCCATTCAGAGGTCATCGATCATATG	2.91	4.22	6.05	0.293	4.19	2.51	3.01	1.49	2.37	4.55	4.6	1.41	-0.27	5.67	5.11	2.18	5.25	1.9	3.29
TCTAGTTGGTCAAAGGTCAAACACTCGAAATGCG	6.51	6.59	5.24	2.77	6.82	11.2	10.3	9.94	11	3.57	6.13	0.582	1.1	5.11	6.28	2.64	7.64	2.96	5.23
CCTACTGGGCAAAAAAGGTCATTGATGCCGATAA	3.26	4.69	3.15	-0.0939	4.85	1.45	2.78	0.775	1.99	0.468	1.62	-0.0172	-0.686	2.27	4.27	1.28	4.86	0.909	3.81
AGTCAAAGTTCACTAGGTTACGTAAGATTCAGCT	4.92	5.44	3.95	1.5	4.85	7.41	6.74	4.4	5.88	3.75	5.6	1.8	1.2	1.99	4.58	4.84	4.08	2.05	4.93
CGTCAAAGTTCATGGTAACGTAACAGAAAGCAGC	6.57	5.67	3.17	1.2	4.95	5.02	5.36	2.39	4.08	0.9	2.06	1.17	1.03	3.91	4.52	2.84	3.68	1.6	5
CGTCAAAGTTCAAGGTAATGTAACAGAAAGCAGC	5.9	5.34	2.54	1	4.74	4.21	5.13	2.14	3.68	0.0949	2.03	0.311	0.686	2.57	3.95	2.92	3.38	1.61	5.14
